Among the data in PubChem BioAssay AID1024 (Sanford-Burnham Center for Chemical Genomics, 2008) are activation factor values, retold here.

Out of some 96,000 compounds screened, about 1,400 (1.5%) were called active.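 The calls were made as follows: active = activation factor of 2 or more for CYP2C9 at a 5 µM dose; inactive = the rest.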 What follows is part of a selection rich in actives, with near analogues and random picks from the rest.

In this assay the target is Cytochrome P450 2C9 (Homo sapiens) (UniProt P11712). The experiment in a line: human CYP2C9 activators, primary screen, biochemical, luminescence (AID 1024).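 Also: 0 = sulfaphenazole-blocked wells and 1 = vehicle-only wells.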 The following applies: recombinant CYP2C9, luciferin-H conversion, at 5 µM, hits give high values, factor 1 = untreated enzyme, 0 = blocked.
Sequence of Cytochrome P450 2C9 (Homo sapiens) (P11712 whole entry, looked up): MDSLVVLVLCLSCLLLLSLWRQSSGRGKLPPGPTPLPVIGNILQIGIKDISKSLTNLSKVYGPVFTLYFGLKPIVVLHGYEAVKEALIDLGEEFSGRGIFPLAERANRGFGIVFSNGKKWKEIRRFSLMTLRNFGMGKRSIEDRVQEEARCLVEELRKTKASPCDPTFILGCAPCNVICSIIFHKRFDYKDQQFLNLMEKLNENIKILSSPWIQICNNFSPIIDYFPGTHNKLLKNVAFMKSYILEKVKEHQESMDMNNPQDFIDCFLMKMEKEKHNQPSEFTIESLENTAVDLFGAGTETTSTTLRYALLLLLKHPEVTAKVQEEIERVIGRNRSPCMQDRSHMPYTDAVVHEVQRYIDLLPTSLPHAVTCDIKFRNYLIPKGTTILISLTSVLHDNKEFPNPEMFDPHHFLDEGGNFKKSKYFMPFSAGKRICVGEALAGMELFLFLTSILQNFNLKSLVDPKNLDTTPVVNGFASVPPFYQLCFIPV
For `Cc1cc(SCC(=O)c2ccccc2)nc(SCC(=O)c2ccccc2)n1`, the activation factor is 0.3 (inactive).

Consider `CCC(C)NC(=O)c1cc(Cl)ccc1OC` (configuration not stated), for which the activation factor was 2.7 (active).

Turning to `O=C(NC1CCCCC1)C1CC(=O)N(CCc2ccccc2)C1` (configuration not stated), the activation factor is 1 (inactive).

Regarding `CCOc1ccc(C(=O)Nc2cc(OC)ccc2OC)cc1`, the activation factor was 2.1 (active).

With `O=C(CC1OC(=O)c2ccccc21)NC1CCCCC1` (configuration not stated), the activation factor is 2 (active).

Regarding `CCOc1ccccc1NC(=O)CCc1ccc(C)o1`, the activation factor was 2.8 (active).

In the case of `COc1cccc(C(=O)Nc2ccc(NC(=O)c3ccco3)cn2)c1`, the activation factor is 0.8 (inactive).

As for `Cc1nc(Cl)c2oc3ccccc3c2n1`, the activation factor was 0.9 (inactive).

For `O=C(Nc1nnc(C2CC2)s1)c1ccccn1`, the activation factor is 1.3 (inactive).

For the compound `C=CCn1c(COc2ccccc2F)nnc1SCC(=O)N1CC(=O)Nc2ccccc21`, the activation factor was 0.9 (inactive).

With `CCN(CC)S(=O)(=O)c1ccc2c3c(cccc13)C(=O)S2`, the activation factor was 1.5 (inactive).

Take `O=C(O)C1CC=CCC1C(=O)Nc1ccccc1C(=O)N1CCN(c2ccccc2)CC1` (configuration not stated): the activation factor was 0.9 (inactive).

For `CC1CC(C)CN(C/C=C/c2ccccc2[N+](=O)[O-])C1` (configuration not stated), the activation factor was 0.9 (inactive).

Regarding `COc1ccc(-c2csc3nc(-c4ccccc4F)oc(=O)c23)cc1OC`, the activation factor was 1 (inactive).

As to `CCN(c1ccccc1)S(=O)(=O)c1cccc(C(=O)O)c1`, the activation factor is 0.7 (inactive).

Consider `CC1CCN(C(NC(=O)c2ccco2)C(=O)c2ccccc2)CC1` (configuration not stated), for which the activation factor is 0.3 (inactive).

As for `CC(C)(C)NS(=O)(=O)CC12CCC(CC1=O)C2(C)C` (configuration not stated), the activation factor is 0.8 (inactive).

Take `C=CCOC(=O)C1=C(C)NC(C)=C(C(=O)OCC=C)C1c1cccs1`: the activation factor was 0 (inactive).

In the case of `CC(C)C(C)NC(=O)COc1ncnc2ccccc12` (configuration not stated), the activation factor is 0.9 (inactive).

Take `CC(C)CC(=O)Nc1cc(C(F)(F)F)ccc1N1CCOCC1`: the activation factor was 0.9 (inactive).

In the case of `O=C(NC1CCCCC1)C1c2ccccc2C(=O)N1Cc1ccco1` (configuration not stated), the activation factor was 0.9 (inactive).

As for `CC(CC(=O)Nc1cc(C(F)(F)F)ccc1Cl)c1ccccc1` (configuration not stated), the activation factor is 2.4 (active).

Consider `CCOC(=O)Nc1ccc(S(=O)(=O)N(C)C(C)C)cc1`, for which the activation factor was 0.7 (inactive).

Consider `COc1ccccc1-c1nnc(SCC(=O)Nc2ccccc2)o1`, for which the activation factor is 1.6 (inactive).

On to `COc1ccc(C)cc1N(C)C(=O)c1coc(=O)c2ccccc12`, for which the activation factor is 0.7 (inactive).

`CNC(=O)c1csc(-c2ccccc2)n1`: the activation factor was 0.9 (inactive).

For the compound `COc1ccc(Cl)cc1S(=O)(=O)Nc1cccc(C(=O)O)c1`, the activation factor is 0.9 (inactive).

With `Cc1nc(SCC(=O)N2CC(=O)Nc3ccccc32)c2c(C)c(C)sc2n1`, the activation factor was 0.4 (inactive).

`O=C(NCc1ccccn1)c1cc2ccccc2oc1=O`: the activation factor was 1.3 (inactive).

Take `COc1cc(C(=S)N2CCOCC2)cc(OC)c1OC(=O)c1cc([N+](=O)[O-])c(C)c([N+](=O)[O-])c1`: the activation factor is 0.9 (inactive).

For the compound `COc1ccc(/C=C2\CCCC3C2=NN(C(=O)c2scnc2C)C3c2ccc(OC)cc2)cc1` (configuration not stated), the activation factor was 0.2 (inactive).

As for `O=C(NCCCN1CCN(C2CCCCC2)CC1)Nc1ccccc1C(F)(F)F`, the activation factor was 1 (inactive).

With `COc1ccccc1C(=O)C(O)c1ccccc1OC` (configuration not stated), the activation factor is 1 (inactive).

Regarding `CC(C)(C)NC(=O)NC(=O)COC(=O)CCC1CCCCC1`, the activation factor is 0.9 (inactive).

For `CCOc1ccc(S(=O)(=O)NCC2CCCO2)cc1` (configuration not stated), the activation factor is 0.9 (inactive).

As to `O=C1Nc2c(Br)cc(Br)cc2C1(O)N1CCOCC1` (configuration not stated), the activation factor was 3 (active).

Consider `O=C(Cc1ccc(F)cc1)NC1CCCC1`, for which the activation factor is 1.4 (inactive).

`C=CCn1c(COc2cccc3cccnc23)nnc1SCC(=O)OC`: the activation factor is 4.1 (active).

Regarding `CCOC(=O)N1CCN(CC(=O)c2c(C)[nH]c3ccccc23)CC1`, the activation factor is 1.6 (inactive).

Take `COc1ccc2oc(=O)c(C(=O)O)cc2c1`: the activation factor was 1.1 (inactive).

With `CCN1CCN(C(=O)/C=C\C(=O)O)CC1`, the activation factor is 1 (inactive).

On to `Cc1cccc(N(CC(=O)Nc2ccc(-c3nc4ccc(C)cc4s3)cc2)S(C)(=O)=O)c1`, for which the activation factor was 0.9 (inactive).

Consider `COC(=O)c1cc(Cl)c(NC(=O)c2ccco2)cc1OC`, for which the activation factor was 2.4 (active).

Regarding `CCN(Cc1ccccc1)C(=O)CSc1nc(C)cc2c1C(=O)OC2`, the activation factor was 2.3 (active).

Take `Cc1n[nH]c(=S)n1/N=C/c1ccc(Br)o1`: the activation factor was 1 (inactive).

Regarding `COc1ccc(S(=O)(=O)N2CCC(C(=O)N3CCc4ccccc4C3)CC2)cc1OC`, the activation factor was 0.5 (inactive).

On to `COc1ccc(Cl)cc1C(=O)Nc1ccc(N(C)C(C)=O)cc1`, for which the activation factor was 3.1 (active).

On to `O=[N+]([O-])c1ccc(NCCCN2CCOCC2)c(Cl)c1`, for which the activation factor is 0.9 (inactive).

For `O=C(c1cc(-c2ccc(O)cc2)on1)N1CCCc2ccccc21`, the activation factor is 0.4 (inactive).

Turning to `CCCCOCCCNC(=O)c1ccccc1OCC`, the activation factor was 2.9 (active).

For the compound `COc1ccc(CCNS(=O)(=O)c2ccc(F)cc2)cc1OC`, the activation factor is 0.2 (inactive).

For the compound `COC(=O)/C=C/C(=O)NCc1ccco1`, the activation factor was 1 (inactive).

For `O=c1c2ccccc2nc2n1C(CSCc1ccccc1)CS2` (configuration not stated), the activation factor is 0.9 (inactive).

With `O=C(Nc1ccc(Br)cc1)c1cccc(NC(=O)C2C3CC4OC(=O)C2C4C3)c1` (configuration not stated), the activation factor was 0.3 (inactive).

`O=C(N/N=C/c1ccsc1)c1cc(O)cc(O)c1`: the activation factor was 0.9 (inactive).

With `C=CCn1c(COc2ccccc2)nnc1SCC(=O)NCC(=O)OCC`, the activation factor was 1.1 (inactive).

For the compound `CCOc1ccc(NC(=O)Nc2ccc(N(C)C(C)=O)cc2)cc1`, the activation factor is 1.1 (inactive).

For `O=C(NNC(=O)c1cccnc1)Nc1ccccc1`, the activation factor is 1.1 (inactive).

For the compound `Cc1onc(-c2c(Cl)cccc2Cl)c1C(=O)c1c[nH]c(C(=O)NC2CC2)c1`, the activation factor was 0.9 (inactive).

Consider `CCc1cc(C(c2ccccc2OC)N2CCOCC2)c(NC(=O)c2ccccc2)s1` (configuration not stated), for which the activation factor is 0.1 (inactive).

For `CC(=O)Cc1nsc(NC(=O)c2csc3c2CCCC3)n1`, the activation factor is 0.7 (inactive).

Regarding `CC(NC(=O)c1cc(-c2ccccc2)on1)c1ccccc1` (configuration not stated), the activation factor is 1.2 (inactive).

For the compound `Cc1cccc(NC(=O)C2CCCN2S(=O)(=O)c2ccc(F)cc2)c1C` (configuration not stated), the activation factor was 2.5 (active).

For the compound `Cc1ccc2nc(/C(C#N)=C\c3ccc(OC(=O)c4cccs4)cc3)[nH]c2c1`, the activation factor is 0.2 (inactive).

As for `Cc1c(C#N)c(NC(=O)c2ccccc2)n(Cc2ccccc2)c1C`, the activation factor was 0.4 (inactive).

Consider `O=C(Cn1nc(C(F)(F)F)c2c1CCC2)NCc1ccc(F)cc1`, for which the activation factor is 3.2 (active).

As to `O=C(Nc1cccc2ccccc12)N1CCN(Cc2ccc3c(c2)OCO3)CC1`, the activation factor was 0.6 (inactive).
